Data as given in PubChem BioAssay (Tox21).
Where “and” joins values, the source holds several entries; their conditions need not be identical. Identical values can stand only once. Records with an inconclusive call do not appear. A call without a number means that no potency is given here. Some structures have more than one record in an assay (separate samples or runs), and their calls can disagree. Calls of active or inactive are those of the source. No rule for the calls is given here.

experiment: qHTS assay to identify small molecule antagonists of the estrogen related receptor signaling pathway with the pleiotropic PPARgamma coactivator (PGC) from Tox21 10K library (AID 1224841); settings: PGC/ERR reporter cell line, ONE-Glo luciferase, 18 h; series mostly up to 92.4 µM; also: actives are mostly falling curves and most rising ones were filed inactive; nearly all actives have a fitted effect of over 50% in size
Excerpt: U.S. Tox21 Program National Center for Advancing Translational Sciences [NCATS] NIH Chemical Genomics Center [NCGC] U.S. Environmental Protection Agency [EPA] National Institutes of Environmental Health Sciences [NIEHS] National Toxicology Program [NTP] U.S. Food and Drug Administration [FDA] Tox21 Assay Overview: Estrogen related receptors (ERRs), the first orphan nuclear receptors discovered, play an important role in the control of cellular energy metabolism. ERRs are required for high-energy production in response to the environmental challenges. The pleiotropic PPARgamma coactivator (PGC) is a major partner of ERR and a key regulator in energy homeostasis. Together they have been implicated in the etiology of metabolic disorders such as Type 2 diabetes and metabolic syndrome. ERR-alpha was also identified as an adverse marker for breast cancer progression; ERR-alpha-positive tumors have a poor prognosis. To screen and to identify environmental compounds that perturb the ERR and PGC/ERR signaling pathways could provide valuable information for potential therapeutic or preventive measures in the treatment of metabolic disease. For identifying PGC/ERR antagonists, PGC/ERR cell line (provided by NTP) has been used to screen Tox21 10K library.
Tox21 Assay Protocol Summary: The PGC/ERR cells were dispensed at 2,000 cells/5 ul/well in 1536-well white plates using a Multidrop dispenser. After the assay plates were incubated at a 37 C/5% CO2 incubator for 6 hours, 23 nL of compounds dissolved in DMSO, positive and negative controls or DMSO only was transferred to the assay plate by a pin tool. The plates were incubated at 37 C for 18 hours. 4 ul/well of One-Glo reagent was added into the assay plates using a Flying Reagent Dispenser. After 30-minute incubation at room temperature, the luminescence intensity in the plates was measured using a ViewLux plate reader.
Potency is read from the fitted curve at half-maximal effect.

Compound | Potency
CCCCOCCOCCOCCO | inactive
Cc1ccc(C(=O)c2cc(O)c(O)c([N+](=O)[O-])c2)cc1 | 30.6 µM (active)
COc1ccc(OC)c(C(O)CNC(=O)CN)c1 (stereo not given) | inactive
c1ccc2sc(SSN3CCOCC3)nc2c1 | inactive
CCCC(=O)O | inactive
S=C(NC1CCCCC1)NC1CCCCC1 | 23.9 µM (active) and 21.7 µM (active)
Cc1cccc(C(=O)O)c1 | inactive
Nc1ccc(Cl)cc1Cl | inactive
NC=O | inactive
C#C[C@]1(O)CC[C@H]2[C@@H]3CCC4=Cc5oncc5C[C@]4(C)[C@H]3CC[C@@]21C | 24.3 µM (active) and 23.7 µM (active)
COc1cccc2c1C(=O)c1c(O)c3c(c(O)c1C2=O)C[C@@](O)(C(=O)CO)C[C@@H]3O[C@H]1C[C@H](N)[C@H](O)[C@H](C)O1 | inactive
CC1=CC2C3CC(C=C3C)C2C1 (stereo not given) | inactive
C/C=C/C(=O)O | inactive
CC(C)CC(C)(O)C#CC(C)(O)CC(C)C (stereo not given) | inactive
CCC(C)c1ccccc1O (stereo not given) | inactive
CCOCCOCCO | inactive
Cn1cnc([N+](=O)[O-])c1Sc1ncnc2nc[nH]c12 | inactive
O=c1oc(=O)c2cc3c(=O)oc(=O)c3cc12 | inactive
O=C(c1ccccc1)c1ccccc1O | inactive
CCOC(=O)C(C#N)=C(c1ccccc1)c1ccccc1 | inactive

Compound | Potency
Nc1ncnc2nc[nH]c12 | inactive
CCC(C)OC(=O)c1ccc(O)cc1 (stereo not given) | inactive
CCCCC/C=C/C=C/C=O | inactive and 54.5 µM (active)
Cc1c(OCC(F)(F)F)ccnc1CS(=O)c1nc2ccccc2[nH]1 (stereo not given) | inactive
CC(C)OC=O | inactive
O=C1c2cccc(O)c2C(=O)c2c(O)cccc21 | 39 µM (active) and inactive
C[C@]12CC[C@H]3[C@@H](CCC4=CC(=O)CC[C@@]43C)[C@@H]1CC[C@@H]2C(=O)CO | inactive
CCC(C)CO (stereo not given) | inactive
O=C(/C=C/C=C/c1ccc2c(c1)OCO2)N1CCCCC1 | inactive
O=[N+]([O-])c1ccc2c(c1)Cc1ccccc1-2 | inactive
O=C1OC2(c3cc(Br)c(O)c(Br)c3Oc3c2cc(Br)c(O)c3Br)c2c(Cl)c(Cl)c(Cl)c(Cl)c21 | 10.9 µM (active)
COC(=O)CCC(=O)OC | inactive
O=C(COc1ccc(Cl)cc1)N1CCN(Cc2ccc3c(c2)OCO3)CC1 | 43.3 µM (active)
CC(=O)C1(C)CC2=C(CCCC2(C)C)CC1C (stereo not given) | inactive
CC(C)Oc1ccc2c(=O)c(-c3ccccc3)coc2c1 | inactive
CCCCCCCCCCCO | inactive
COC(C)COC(C)COC(C)CO (stereo not given) | inactive
O=C=Nc1ccc(Cc2ccc(N=C=O)cc2)cc1 | inactive
COc1c(Cl)c(Cl)c(Cl)c(Cl)c1Cl | inactive
CCCCC(CC)COCC1CO1 (stereo not given) | inactive
